# Target: ZNF653
# Assay: pooled miR-30 sensor sort-seq; sequence = guide strand
# Settings: shRNA
# Also: reference of the scale not given here.
row,Sequence,sensor-assay potency score (higher = more potent)
1,TTCTTCCTCTTGAAGGACTTGC,-0.65
2,TTGACGTGGTTCTGGAAGCTGC,-0.877
3,TTGGCGTCGCTCCAGCCGCTGC,-1.56
4,TTCCTCTTGAAGGACTTGCCGC,-0.882
5,TTGTACTGCACCTCCGCAGTGT,-0.237
6,ATAAATAGAACTTCTTGCCACA,-0.586
7,TGACATGTCGCTGCCGTCCAGC,-1.21
8,TTGGATAAATAGAACTTCTTGC,-0.368
9,TTTGTCACTGTCAGGGTCTGAG,-0.472

# Target: ZNF654
# Assay: as above
# Settings: shRNA
row,Sequence,sensor-assay potency score (higher = more potent)
1,TATCTTGATCAGAACAGGCATC,-0.711
2,TGAGTCTGTCTGAACATCCCAA,-0.147
3,TTGTCGCACATTTAAATCGGTT,-1.07
4,TTGAGCTGCAGCAATTTGCTGC,0.117
5,TTGATTTGCTAGTAGAAACTGG,0.3
6,TTACACATGCAAAACTGCCTTT,0.225
7,TTTGCTAGTAGAAACTGGCAGA,-0.0895
8,TAGGATTTGAGTCTGTCTGAAC,-1.01
9,TAAAGTTTCCTTCTTGATCTGT,0.508
10,TTCTTGTGGTACAACACTGGGC,-0.302
11,TAAATATCCGGACACAACCAAG,-1.3
12,TTCTGAACTAAACTGTCTGTTT,0.135

# Target: ZNF674
# Assay: as above
# Settings: shRNA
row,Sequence,sensor-assay potency score (higher = more potent)
1,TTTTACATTCTTGACCACTTTC,-0.602
2,TACAGAAACAAAGTCTGTGTTG,-0.525
3,TTCTACATATTTTACATTCTTG,-0.737
4,TTGATGAGAGTTGACTTCCTAC,-0.0843
5,TTCTTGACCACTTTCATCCTTC,0.42
6,TATCTGCTCGTCAACTTCCCAG,-1.05
7,TTTACTACACTCATAAATGTTC,-0.591
8,TTGACCACTTTCATCCTTCAGT,0.00879
9,TTTTACAGAAACAAAGTCTGTG,0.624
10,TACATTCTTGACCACTTTCATC,-1.6
11,TTGGACATTTGTCACATACAAA,-1.79
12,TTTACAGAAACAAAGTCTGTGT,-0.0841

# Target: ZNF708
# Assay: as above
# Settings: shRNA
row,Sequence,sensor-assay potency score (higher = more potent)
1,TTTGTCACACTGAACTATTTTG,-1.74
2,ATGTCTTATCTTATGTCTCTTT,-1.05
3,TACTGTGATGTCTTCCAGCTTT,-0.106
4,TTATCTTATGATTCGTAAGGTT,-0.564
5,TTTCTTGTGATTAGTAAGGTTT,-0.453
6,TTTCTAGTAAGAATTATCTTAC,-0.946
7,TTGAAAATACACTAAAAGCTTT,-0.61

# From the OligoGym collection
